Experimental data: PubChem BioAssay (EPA / NIEHS)
The source made the active and inactive calls. The calls were made as follows: active = hit-call score of the fitted dose curve at least 0.9, where 1 is the maximum; inactive = score below 0.9.

assay: APR_HepG2_MitoMass_24hr: Apredica 24-hour HepG2 Assay for Mitochondrial Mass (AID 2282912); details: high-content imaging, actives raise or lower the signal
Description: APR_HepG2_24hr is a cell-based, multiplexed-readout assay that uses HepG2, a human liver cell line, with measurements taken at 24 hours after chemical dosing in a 384-well plate.APR_HepG2_MitoMass_24hr is one of 10 assay component(s) measured or calculated from the APR_HepG2_24hr assay. It is designed to make measurements of cell phenotype, a form of morphology reporter, as detected with fluorescence intensity signals by HCS Fluorescent Imaging technology.Data from the assay component APR_HepG2_MitoMass_24hr was analyzed into 1 assay endpoint. This assay endpoint, APR_HepG2_MitoMass_24hr, was analyzed with bidirectional fitting relative to DMSO as the negative control and baseline of activity. Using a type of morphology reporter, gain or loss-of-signal activity can be used to understand changes in the signaling. Furthermore, this assay endpoint can be referred to as a primary readout, because this assay has produced multiple assay endpoints where this one serves a signaling function. To generalize the intended target to other relatable targets, this assay endpoint is annotated to the cell morphology intended target family, where the subfamily is organelle conformation.
Cells were treated with dimethyl sulfoxide (DMSO) as a solvent control at a final concentration of 0.5% v/v or with compounds in DMSO with a resulting final DMSO concentration of 0.5% v/v. Compound treatment was done at concentrations of 0.39, 0.78, 1.56, 3.12, 6.24, 12.5, 25, 50, 100, and 200 uM in duplicate on each plate. Cells were treated with compounds for 1, 24, or 72 hr. Carbonyl […] m-chloro-phenylhydrazone (CCCP) and taxol were used as positive controls for mitochondrial function and cytoskeletal stability, respectively; DMSO served as the negative control for this experiment. Cells were fixed by the direct addition of 50 uL formaldehyde in Hank's Balanced Salt Solution (HBSS) to a final concentration of 3.7%. After incubation in the fixation medium for 30 min at room temperature (293-298 K), cells were rinsed twice with HBSS and treated with cell permeabilization buffer (16 uL of 0.5% Triton X-100) for 10 min at room temperature (293-298 K) before labeling. For mitochondrial membrane potential and mitochondrial measurements, pre-fixed cells were incubated with 50 uL of MitoTracker Red CMXRos (Invitrogen) at a concentration of 250 nM for 30 min before fixation. In the remaining cases, post-fixed cells were labeled by incubation with a multiplexed mixture of primary antibodies in HBSS for 60 min at room temperature (293-298 K) to detect immunoreactivity of c-Jun (1:500), phospho-histone H3 (1:100), phospho-histone H2A.x (1:200), p53 (1:400), alpha-tubulin (1:200) and Hoechst 33342 (2 ug/mL). Cells were labeled for multiplexed imaging on two separate plates: a) Hoechst 33342, MitoTracker Red, phospho-histone H3, and alpha-tubulin, and b) Hoechst 33342, phospho-histone H2A.x, and c-Jun. A final rinse with HBSS (50 uL) was performed before analysis. The primary and secondary antibodies for the proteins were phospho-histone H3 (rabbit anti-phospho-histone H3 and FITC-donkey anti-rabbit IgG), phospho-histone H2A.x (mouse anti-phospho-histone H2A.x and FITC-donkey anti-mouse IgG), c-Jun (rabbit anti-phospho-c-Jun and Cy3-donkey anti-rabbit IgG), p53 (sheep anti-p53 and Cy5-donkey anti-sheep IgG), alpha-tubulin (mouse anti-alpha-tubulin and Cy5-donkey anti-mouse IgG). These antibodies are available as the CellCiphr HepG2 assay kit (Millipore).Digital images of each well were captured using a Cellomics ArrayScan VTI (Thermo Scientific Cellomics) (0.8 NA objective, 0.63x optical coupler, and XF-93 filter set) at 20x magnification. The images were acquired using the autofocus feature of the ArrayScan instrument, which entails the following steps. First, the camera focuses on channel 1 (Hoechst 33342), where nuclei are identified. Second, a Z offset of 1 um is used for capturing mitochondria (MitoTracker Red). […]

| SMILES | outcome | AC50 |
| --- | --- | --- |
| C#CCC1=C(C)C(OC(=O)C2C(C=C(C)C)C2(C)C)CC1=O (stereo not given) | inactive |  |
| CCCCOC(=O)c1ccccc1C(=O)O | inactive |  |
| CC1(C(=O)Nc2ccc(O)c(Cl)c2Cl)CCCCC1 | inactive |  |
| COc1cc(OC)nc(Sc2cccc(Cl)c2C(=O)O)n1 | inactive |  |
| COP(=O)(NC(C)=O)SC (stereo not given) | inactive |  |
| Nc1c(Cl)cc([N+](=O)[O-])cc1Cl | inactive |  |
| CC(C)N(C(=O)SCC(Cl)=C(Cl)Cl)C(C)C | inactive |  |
| Cc1ccn2nc(S(=O)(=O)Nc3c(F)cccc3F)nc2n1 | inactive |  |
| C#CC(C)(C)NC(=O)c1cc(Cl)cc(Cl)c1 | inactive |  |
| CCC(=NOC/C=C/Cl)C1=C(O)CC(C2CCOCC2)CC1=O (stereo not given) | inactive |  |
| CC(C)[C@H](C(=O)O[C@H](C#N)c1cccc(Oc2ccccc2)c1)c1ccc(Cl)cc1 | inactive |  |
| CNC(=O)ON=C(C)SC | inactive |  |
| CCOP(=S)(OCC)SCCSCC | inactive |  |
| COP(=O)(OC)OC(Br)C(Cl)(Cl)Br (stereo not given) | inactive |  |
| FC(F)C(F)(F)OCC(Cn1cncn1)c1ccc(Cl)cc1Cl (stereo not given) | inactive |  |
| CC1=NNC(=O)N(/N=C/c2cccnc2)C1 | inactive |  |
| CON=C(C(=O)OC)c1ccccc1CON=C(C)c1cccc(C(F)(F)F)c1 | inactive |  |
| CNC(=O)ON=C(SC)C(=O)N(C)C | inactive |  |
| CCOP(=S)(OCC)Oc1ccc([N+](=O)[O-])cc1 | inactive |  |
| CCOP(=S)(OCC)OC(Cl)C(Cl)(Cl)Cl (stereo not given) | inactive |  |

| SMILES | outcome | AC50 |
| --- | --- | --- |
| CSC1=N[C@@](C)(c2ccccc2)C(=O)N1Nc1ccccc1 | inactive |  |
| CCOC(=O)COc1cc(-c2nn(C)c(OC(F)F)c2Cl)c(F)cc1Cl | inactive |  |
| CSc1nc(NC(C)C)nc(NC(C)C)n1 | inactive |  |
| N#CSCSC#N | inactive |  |
| CNC(=O)Oc1cccc2c1OC(C)(C)O2 | inactive |  |
| CCCOCC(=Nc1ccc(Cl)cc1C(F)(F)F)n1ccnc1 | inactive |  |
| COc1ccc(C(=CC(=O)N2CCOCC2)c2ccc(Cl)cc2)cc1OC | inactive |  |
| CC(=NC#N)N(C)Cc1ccc(Cl)nc1 | inactive |  |
| CCc1cnc(C2=NC(C)(C(C)C)C(=O)N2)c(C(=O)O)c1 (stereo not given) | inactive |  |
| CCc1cccc(CC)c1N(COC)C(=O)CCl | inactive |  |
| CSc1nnc(C(C)(C)C)c(=O)n1N | inactive |  |
| CN1COCN(Cc2cnc(Cl)s2)C1=N[N+](=O)[O-] | inactive |  |
| CCOP(=S)(OCC)Oc1cc(C)nc(C(C)C)n1 | inactive |  |
| CC(C1CC1)C(O)(Cn1cncn1)c1ccc(Cl)cc1 (stereo not given) | inactive |  |
| CC[C@H](C)[C@H]1O[C@]2(C=C[C@@H]1C)C[C@@H]1C[C@@H](C/C=C(\C)[C@@H](O[C@H]3C[C@H](OC)[C@@H](O[C@H]4C[C@H](OC)[C@@H](NC)[C@H](C)O4)[C@H](C)O3)[C@@H](C)/C=C/C=C3\CO[C@@H]4[C@H](O)C(C)=C[C@@H](C(=O)O1)[C@]34O)O2 |  | 8.64 µM (active) |
| CCOC(=O)CC(SP(=O)(OC)OC)C(=O)OCC (stereo not given) | inactive |  |
| COP(=O)(OC)C(O)C(Cl)(Cl)Cl (stereo not given) | inactive |  |
| CC(C)=CC1C(C(=O)OCN2C(=O)C3=C(CCCC3)C2=O)C1(C)C (stereo not given) | inactive |  |
| Nc1nc(N)nc(NC2CC2)n1 | inactive |  |
| CCCCN(CC)c1c([N+](=O)[O-])cc(C(F)(F)F)cc1[N+](=O)[O-] | inactive |  |
